# The panel holds about 83,000 compounds, 20% with a hit somewhere; the sample as a whole holds those more often.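 Results are percent growth after 48 hours of single-concentration exposure. 100 means growth as in untreated cells, lower positive values show inhibition; negative values down to -100 show cell death.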 Unmarked numbers belong to inactive results. Calls of active or inactive are those of the source. Rule for the calls: active = growth percent below 10; inactive = the rest.
# Tested on: HL-60(TB) leukemia
# Assay: NCI-60 one-dose screen, 48 h (100 = growth as untreated, 0 = no growth, -100 = all killed)
# Conditions: 10 µM unless noted
row,Compound,growth
1,c1ccc(-c2nc(Nc3nccnn3)c3ccccc3n2)cc1,99.4%
2,C#CC[C@@H]1C[C@]2(C)[C@H]3CC=C4[C@H]5[C@@H](C)[C@H](C)CC[C@]5(C(=O)NCCCCCCCCN)CC[C@@]4(C)[C@]3(C)CC[C@H]2C(C)(C)[C@H]1OC(C)=O,-15.1% (active)
3,CCCCCCCCCCCCCCCCn1cc[n+](C)c1,45.7%
4,Cn1cc(-c2nnc(-c3cn(C)c4ncccc34)s2)c2ccccc21,27.8%
5,C#CCOc1ccc2ncnc(Nc3cccc(CNC(=O)C=C)c3)c2c1,97.4% [8.25 µM]
6,O=C(O)COc1ccc([N+](=O)[O-])cc1Cl,108%
7,COc1ccc(/C=N/NC(=O)c2ccc(S(C)(=O)=O)cc2)cc1OC,54.1%
8,CC(C)COc1nc2c(c(=O)n(C)c(=O)n2C)n1C,97%
9,Cc1nn2c(/C=C3/C(=O)Nc4ccc(Cl)cc43)c(-c3ccccc3)nc2s1,81.5%
10,COc1ccc(/C(C)=C(\c2ccc(OCCN3CCCCCC3)cc2)c2ccc(OC(=O)c3ccccc3)cc2)cc1,31.2%
11,c1cn2cc(-c3ccc4ncn(C5CCCCC5)c4c3)nc(-c3ccc4c(c3)ncn4C3CCCCC3)c2n1,-42.2% (active)
12,COc1cc2c(c(OC)c1)C1c3cc(OC)ccc3NC(=O)N1CC2 (stereo unspecified),66.3%
13,Cc1ccc(-n2c3c(c(-c4ccccc4)c2-c2ccccc2)C2=NCCN2C=N3)cc1,98.5%
14,NC(=O)C1(Nc2ccc(Br)cc2)CCCC1,94.8%
15,C/C(=N/N=C(N)N)c1ccc(Cl)cc1,171%
16,COc1ccc2nc3cc(Cl)ccc3c(NCCNc3c4ccc(Cl)cc4nc4ccc(OC)cc34)c2c1,-75% (active)
17,CN(C)CCOc1ccc(/C(=C(/CCCCCCCCCC[P+](c2ccccc2)(c2ccccc2)c2ccccc2)c2ccccc2)c2ccccc2)cc1,-62.1% (active)
18,Cc1cc2cn3c4ccc(O)cc4[nH]c(=O)c3c2cc1C,-51.9% (active)
19,O=C1c2cccnc2C(=O)c2c1c(C(=O)OCCCN1CCCCC1)c1ccccn21,-21.6% (active)
20,Cc1ccc(C(F)(F)F)cc1N1CCN(C(=O)[C@H]2C[C@H]2c2ccc(C(F)(F)F)nc2)CC1,81.8%
21,COC(=O)c1cnc2c(c1)Oc1ccccc1-c1ccnn1-2,98.3%
22,COc1cc(C(=O)Oc2ccccc2OC(=O)c2cc(OC)c(OC)c(OC)c2)cc(OC)c1OC,110%
23,COc1ccc(NC(=O)Nc2ccccc2CNc2nc(Nc3ccc(OCCN4CCCC4)cc3)ncc2Cl)cc1,-43.7% (active)
24,CCC1=CCC[C@@]2(C)CCC[C@@]3(C)CCCC(C)(C)[C@]1([O-])[O+]32,107%
25,COc1ccc2c(c1)C(=O)/C(=C/c1ccc(OCC(=O)c3ccc(Cl)cc3)cc1)O2,70.2%
26,COc1ccc(CNC(=O)C(=O)[C@H](Cc2ccccc2)NC(=O)c2[nH]c3ccccc3c(=O)c2C)cc1,110%

# From PubChem BioAssay (NCI)
